The target of assay [1] is Transcription factor E2F1 (Homo sapiens) (UniProt Q01094). The assay is described as follows: ATG_E2F_CIS: Attagene CIS-FACTORIAL HepG2 Assay for human E2F Transcription Factor 1 (AID 2282935). The conditions noted are these: HepG2 Attagene cis-reporter, E2F reporter RNA transcripts; actives raise or lower the signal. The gist of the method: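 Gain or loss of reporter transcript, fitted against DMSO, reflects E2F1-driven transcription. Transiently transfected HepG2 dosed 24 h before RNA isolation. Quantified by fluorescent RT-PCR products separated by capillary electrophoresis.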

The nature of assay [2]: ATG_E_Box_CIS: Attagene CIS-FACTORIAL HepG2 Assay for human Enhancer Box (E-box) (AID 2282936). The conditions noted are these: HepG2 E-box cis-reporter transcription, actives raise or lower the signal. The gist of the method:
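E-box-driven reporter transcripts measured in transiently transfected HepG2 after 24 h exposure: RNA reverse-transcribed, PCR-amplified, fluorescently labelled, digested and resolved by capillary electrophoresis. Gain or loss relative to DMSO.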

Assay [3] is described as follows: ATG_M_61_CIS: Attagene CIS-FACTORIAL HepG2 Assay for M61 Transcription Factor (Internal Marker) (AID 2282937). The conditions noted are these: HepG2 Attagene CIS-FACTORIAL M61 internal marker reporter; actives raise or lower the signal. The gist of the method:
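Fluorescence from labelled cDNA fragments, separated by capillary electrophoresis, quantifies reporter induction. HepG2 cells bearing transiently transfected cis-promoter MRTUs were incubated with test chemical for 24 h; DMSO defined baseline for gain/loss fitting.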

Assay [4] in a line: ATG_EGR_CIS: Attagene CIS-FACTORIAL HepG2 Assay for human Early Growth Response 1 (EGR1) (AID 2282938). The conditions noted are these: HepG2 Attagene CIS-FACTORIAL EGR reporter mRNA; actives raise or lower the signal. The gist of the method:
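Cell-based multiplex transcription assay: HepG2 carrying transfected cis-element reporter units, 24 h chemical treatment. Fluorescence from capillary electrophoresis of RT-PCR products gives mRNA levels; fitting is bidirectional relative to DMSO.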

Assay [5] in a line: ATG_M_19_CIS: Attagene CIS-FACTORIAL HepG2 Assay for M19 Transcription Factor (Internal Marker) (AID 2282939). The conditions noted are these: HepG2 Attagene CIS-FACTORIAL M19 internal marker reporter; actives raise or lower the signal. The gist of the method: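 HepG2 cells transiently transfected with cis-regulated multiplexed reporter units, dosed 24 h. Reporter mRNA quantified by RT-PCR and capillary electrophoresis; internal background marker fitted bidirectionally versus DMSO.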

Assay [6] can be described thus: ATG_ERE_CIS: Attagene CIS-FACTORIAL HepG2 Assay for Estrogen Response Element (ERE) (AID 2282940). Conditions: HepG2 ERE cis-reporter, Attagene RNA transcript; actives raise or lower the signal. The gist of the method:
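HepG2 cells transiently transfected with multiplexed cis-element reporter units, measuring endogenous transcription factor activity; ERE reporter mRNA quantified after 24 h exposure by RT-PCR, fluorescent labelling, HpaI digestion and capillary electrophoresis. Bidirectional change versus DMSO.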

The nature of assay [7]: ATG_Ets_CIS: Attagene CIS-FACTORIAL HepG2 Assay for human Erythroblast Transformation Specific (ETS) (AID 2282941). The conditions noted are these: HepG2 ETS cis-reporter transcription, actives raise or lower the signal. The gist of the method:
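Bidirectional fit versus DMSO of reporter mRNA signal, detected by RT-PCR and capillary electrophoresis in HepG2 cells transiently transfected with cis-element reporters and dosed 24 h.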

Assay [8] concerns the target Hepatocyte nuclear factor 3-beta (Homo sapiens) (UniProt Q9Y261). The assay is described as follows: ATG_FoxA2_CIS: Attagene CIS-FACTORIAL HepG2 Assay for human Forkhead box A2 (FOXA2) (AID 2282942). The conditions noted are these: HepG2 cis-reporter transcription factor activity, 24 h; actives raise or lower the signal. The gist of the method: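 In transiently transfected human HepG2 cells, promoter-driven reporter mRNA levels after 24 h chemical exposure are determined via RT-PCR with capillary electrophoresis. DMSO serves as baseline for bidirectional fitting.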

Assay [9] in a line: ATG_FoxO_CIS: Attagene CIS-FACTORIAL HepG2 Assay for human Forkhead box O (FoxO) (AID 2282943). Conditions: HepG2 Attagene cis-reporter, FoxO element, mRNA; actives raise or lower the signal. The gist of the method: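 Endogenous transcription factor activity read from multiplexed cis-promoter reporter transcripts in transiently transfected HepG2, 24 h after dosing. Reporter RNA measured via RT-PCR plus capillary electrophoresis of FAM-labeled products; gain or loss relative to DMSO.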

Assay [10] is described as follows: ATG_GATA_CIS: Attagene CIS-FACTORIAL HepG2 Assay for human GATA Binding Protein (AID 2282944). The conditions noted are these: HepG2 GATA cis-element reporter, Attagene multiplex mRNA; actives raise or lower the signal. The gist of the method: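 HepG2 cells transiently transfected with multiplexed cis-element reporter units measure endogenous GATA activity; after 24 h compound exposure, reporter mRNA quantified by RT-PCR and capillary electrophoresis. Changes fitted in both directions vs DMSO.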

A short description of assay [11]: ATG_GLI_CIS: Attagene CIS-FACTORIAL HepG2 Assay for human Zinc Finger Protein GLI1 (AID 2282945). The conditions noted are these: HepG2, Attagene cis-factorial reporter mRNA, GLI element; actives raise or lower the signal. The gist of the method:
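Bidirectional curve fits relative to DMSO, using reporter mRNA levels from RT-PCR plus capillary electrophoresis. Cells were HepG2 transiently carrying cis-regulated reporter constructs, harvested 24 h after dosing.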

The target of assay [12] is Bile acid receptor (Homo sapiens) (UniProt Q96RI1). The assay is described as follows: ATG_IR1_CIS: Attagene CIS-FACTORIAL HepG2 Assay for human Nuclear Receptor Subfamily 1 Group H Member 4 (NR1H4), IR1 submotif (AID 2282946). Conditions: IR1 reporter transcription, actives raise or lower the signal. The gist of the method: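 HepG2 cells transiently transfected with multiplexed cis-element reporter units read endogenous transcription factor activity. After 24 h compound exposure, reporter mRNA was quantified by RT-PCR, fluorescent labelling, HpaI digestion and capillary electrophoresis; bidirectional fitting versus DMSO baseline.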

A short description of assay [13]: ATG_GRE_CIS: Attagene CIS-FACTORIAL HepG2 Assay for human Glucocorticoid Response Elements (GRE) (AID 2282947). Conditions: HepG2 GRE cis-reporter, Attagene multiplex mRNA; actives raise or lower the signal. The gist of the method:
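Reporter transcripts read by RT-PCR with capillary electrophoresis fluorescence after a 24 h chemical exposure of HepG2 cells transiently transfected with multiple cis-element reporter units. Gain or loss fitted against DMSO.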

Assay [14] in a line: ATG_ISRE_CIS: Attagene CIS-FACTORIAL HepG2 Assay for human Interferon Regulatory Factor 1 (IRF1) binding to an Interferon-Stimulated Response Element (ISRE) (AID 2282948). Conditions: HepG2 ISRE cis-reporter (Attagene), mRNA transcription readout; actives raise or lower the signal. The gist of the method: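 Uses HepG2 liver cells transfected with cis-regulated reporters and measures mRNA 24 h post-dosing through RT-PCR, primer-extension labelling and capillary electrophoresis, with DMSO as negative control.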

Assay [15] is described as follows: ATG_M_06_CIS: Attagene CIS-FACTORIAL HepG2 Assay for M06 Transcription Factor (Internal Marker) (AID 2282950). The conditions noted are these: HepG2 Attagene CIS-FACTORIAL M06 internal marker reporter; actives raise or lower the signal. The gist of the method:
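Internal background marker within multiplexed cis-reporter HepG2 system. Cells transiently transfected, dosed 24 h; reporter mRNA measured by RT-PCR, HpaI digestion and capillary electrophoresis. Bidirectional fit relative to DMSO.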

Assay [16] addresses Hypoxia-inducible factor 1-alpha (Homo sapiens) (UniProt Q16665). The assay is described as follows: ATG_HIF1a_CIS: Attagene CIS-FACTORIAL HepG2 Assay for human Hypoxia Inducible Factor 1 (HIF1A) (AID 2282951). Conditions: HepG2 Attagene cis-factorial HIF1a reporter transcription; actives raise or lower the signal. The gist of the method: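 In this multiplexed cell assay, HepG2 cells bearing transfected cis reporters are dosed for 24 h and reporter mRNA is read by RT-PCR plus capillary electrophoresis; signal increases and decreases are both scored against DMSO.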

Assay [17] has as its target Hepatocyte nuclear factor 6 (Homo sapiens) (UniProt Q9UBC0). The experiment in a line: ATG_HNF6_CIS: Attagene CIS-FACTORIAL HepG2 Assay for human Hepatocyte Nuclear Factor 6 (HNF6) (AID 2282952). Conditions: HepG2 Attagene cis-factorial HNF6 reporter transcription; actives raise or lower the signal. The gist of the method:
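Endogenous factor activity read in transiently transfected HepG2 via promoter-regulated reporter transcripts. RNA harvested 24 h post-dosing, reverse-transcribed, PCR-amplified, FAM-labelled, HpaI-digested and resolved by capillary electrophoresis; fitted in both directions against DMSO.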

Assay [18] can be described thus: ATG_MRE_CIS: Attagene CIS-FACTORIAL HepG2 Assay for human Metal Responsive Element (MRE) (AID 2282954). Conditions: HepG2 MRE cis-reporter transcription, Attagene multiplex; actives raise or lower the signal. The gist of the method:
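Endogenous MRE-dependent transcription read as reporter mRNA in transiently transfected human HepG2 cells at 24 h. RNA reverse-transcribed, PCR-amplified, labelled and resolved by capillary electrophoresis; gain or loss relative to DMSO.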

For assay [19], the target named is Heat shock factor protein 1 (Homo sapiens) (UniProt Q00613). The assay is described as follows: ATG_HSE_CIS: Attagene CIS-FACTORIAL HepG2 Assay for human Heat Shock Transcription Factor 1 (HSE) (AID 2282953). The conditions noted are these: HepG2 HSE cis-reporter, Attagene RNA transcription; actives raise or lower the signal. The gist of the method: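 HepG2 cells transfected with cis-promoter reporter units sensing endogenous transcription factor activity; reporter mRNA quantified 24 h post-dose by RT-PCR and capillary electrophoresis of 6-FAM-labelled products. Bidirectional fitting against DMSO.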

A short description of assay [20]: ATG_M_32_CIS: Attagene CIS-FACTORIAL HepG2 Assay for M32 Transcription Factor (Internal Marker) (AID 2282949).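 Also: background control marker of the multiplexed CIS panel rather than a real target.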 The conditions noted are these: HepG2 Attagene cis-factorial M32 reporter, mRNA; actives raise or lower the signal. The gist of the method: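 HepG2 transfectants (cis-regulated reporter transcription units) dosed 24 h. Reporter mRNA by RT-PCR plus CE, analysed as gain or loss relative to DMSO.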

Each structure is given as a SMILES string. Some structures have more than one record in an assay (separate samples or runs), and their calls can disagree. Active and inactive are the calls of the source. The calls were made as follows: active = hit-call score of the fitted dose curve at least 0.9, where 1 is the maximum; inactive = score below 0.9.

Sequence of Hepatocyte nuclear factor 6 (Homo sapiens) (Q9UBC0 whole entry, looked up): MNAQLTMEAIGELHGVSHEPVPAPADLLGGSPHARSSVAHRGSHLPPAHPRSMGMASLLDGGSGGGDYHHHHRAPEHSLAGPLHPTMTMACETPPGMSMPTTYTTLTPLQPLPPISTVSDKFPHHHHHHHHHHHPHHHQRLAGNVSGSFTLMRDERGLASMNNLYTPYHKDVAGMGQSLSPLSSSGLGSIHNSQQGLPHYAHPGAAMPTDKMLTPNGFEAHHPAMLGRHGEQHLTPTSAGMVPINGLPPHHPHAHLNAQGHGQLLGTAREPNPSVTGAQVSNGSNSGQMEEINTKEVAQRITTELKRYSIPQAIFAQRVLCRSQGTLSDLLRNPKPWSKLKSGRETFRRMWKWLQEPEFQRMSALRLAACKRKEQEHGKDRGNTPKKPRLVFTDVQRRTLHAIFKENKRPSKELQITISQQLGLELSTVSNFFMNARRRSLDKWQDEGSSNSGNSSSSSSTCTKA
Sequence of Bile acid receptor (Homo sapiens) (Q96RI1 whole entry, looked up): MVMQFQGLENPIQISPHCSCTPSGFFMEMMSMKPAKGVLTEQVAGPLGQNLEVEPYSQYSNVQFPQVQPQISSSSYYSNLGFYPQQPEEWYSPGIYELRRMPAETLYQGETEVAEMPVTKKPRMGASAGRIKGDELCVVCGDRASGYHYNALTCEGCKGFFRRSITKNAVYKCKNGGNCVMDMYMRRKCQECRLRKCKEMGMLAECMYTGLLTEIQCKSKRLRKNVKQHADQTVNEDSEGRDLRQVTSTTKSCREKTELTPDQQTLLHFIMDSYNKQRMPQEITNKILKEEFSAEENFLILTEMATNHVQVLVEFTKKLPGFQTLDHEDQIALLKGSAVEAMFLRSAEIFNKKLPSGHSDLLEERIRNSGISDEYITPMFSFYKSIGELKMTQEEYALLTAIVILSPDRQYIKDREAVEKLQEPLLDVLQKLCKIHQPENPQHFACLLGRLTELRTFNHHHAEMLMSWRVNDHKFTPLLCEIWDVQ
Sequence of Hypoxia-inducible factor 1-alpha (Homo sapiens) (Q16665 whole entry, looked up): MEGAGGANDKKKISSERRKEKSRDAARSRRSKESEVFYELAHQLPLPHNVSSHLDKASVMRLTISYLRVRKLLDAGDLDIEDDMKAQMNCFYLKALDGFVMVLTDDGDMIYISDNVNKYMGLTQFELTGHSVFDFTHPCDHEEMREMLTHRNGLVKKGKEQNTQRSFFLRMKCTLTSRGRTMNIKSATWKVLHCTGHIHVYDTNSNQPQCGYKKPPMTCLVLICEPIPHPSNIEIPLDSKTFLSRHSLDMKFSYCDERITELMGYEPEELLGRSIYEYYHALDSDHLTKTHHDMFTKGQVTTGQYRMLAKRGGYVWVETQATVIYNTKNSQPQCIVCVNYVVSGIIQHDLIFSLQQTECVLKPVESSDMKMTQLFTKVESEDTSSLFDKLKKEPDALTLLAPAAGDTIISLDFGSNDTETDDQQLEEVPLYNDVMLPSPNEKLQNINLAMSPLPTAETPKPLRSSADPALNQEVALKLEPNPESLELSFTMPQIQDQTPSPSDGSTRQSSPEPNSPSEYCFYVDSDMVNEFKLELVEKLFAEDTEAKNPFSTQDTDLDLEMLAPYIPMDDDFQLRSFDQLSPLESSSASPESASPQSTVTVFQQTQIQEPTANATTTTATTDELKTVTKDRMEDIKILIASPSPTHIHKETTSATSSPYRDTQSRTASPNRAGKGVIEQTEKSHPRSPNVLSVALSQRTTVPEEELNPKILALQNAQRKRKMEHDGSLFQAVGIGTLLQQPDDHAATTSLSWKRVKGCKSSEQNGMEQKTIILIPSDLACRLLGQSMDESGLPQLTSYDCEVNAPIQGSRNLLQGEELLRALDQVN
Sequence of Transcription factor E2F1 (Homo sapiens) (Q01094 whole entry, looked up): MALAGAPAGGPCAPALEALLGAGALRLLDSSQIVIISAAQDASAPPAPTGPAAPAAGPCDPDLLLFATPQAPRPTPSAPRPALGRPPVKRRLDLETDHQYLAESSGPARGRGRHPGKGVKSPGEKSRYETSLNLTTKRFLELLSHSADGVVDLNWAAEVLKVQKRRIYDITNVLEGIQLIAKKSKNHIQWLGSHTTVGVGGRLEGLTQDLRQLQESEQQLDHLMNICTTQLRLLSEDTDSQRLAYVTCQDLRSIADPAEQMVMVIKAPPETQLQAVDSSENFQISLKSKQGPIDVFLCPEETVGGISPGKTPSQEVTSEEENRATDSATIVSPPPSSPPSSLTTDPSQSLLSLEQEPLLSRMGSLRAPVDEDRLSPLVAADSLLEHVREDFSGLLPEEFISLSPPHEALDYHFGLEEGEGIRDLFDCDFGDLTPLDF
Sequence of Hepatocyte nuclear factor 3-beta (Homo sapiens) (Q9Y261 whole entry, looked up): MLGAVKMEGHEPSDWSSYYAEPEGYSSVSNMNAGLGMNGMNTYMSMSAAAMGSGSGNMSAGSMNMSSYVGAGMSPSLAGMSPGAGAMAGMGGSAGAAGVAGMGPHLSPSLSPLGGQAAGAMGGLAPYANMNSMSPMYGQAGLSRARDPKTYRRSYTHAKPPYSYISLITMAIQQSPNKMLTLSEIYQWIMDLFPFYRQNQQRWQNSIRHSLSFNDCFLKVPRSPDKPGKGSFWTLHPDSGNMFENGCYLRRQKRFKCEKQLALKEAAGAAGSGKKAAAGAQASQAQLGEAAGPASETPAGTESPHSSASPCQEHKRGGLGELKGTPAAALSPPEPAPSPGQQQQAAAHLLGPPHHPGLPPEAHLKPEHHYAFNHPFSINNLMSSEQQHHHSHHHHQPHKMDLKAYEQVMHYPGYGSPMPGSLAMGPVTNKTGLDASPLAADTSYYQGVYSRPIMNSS
Sequence of Heat shock factor protein 1 (Homo sapiens) (Q00613 whole entry, looked up): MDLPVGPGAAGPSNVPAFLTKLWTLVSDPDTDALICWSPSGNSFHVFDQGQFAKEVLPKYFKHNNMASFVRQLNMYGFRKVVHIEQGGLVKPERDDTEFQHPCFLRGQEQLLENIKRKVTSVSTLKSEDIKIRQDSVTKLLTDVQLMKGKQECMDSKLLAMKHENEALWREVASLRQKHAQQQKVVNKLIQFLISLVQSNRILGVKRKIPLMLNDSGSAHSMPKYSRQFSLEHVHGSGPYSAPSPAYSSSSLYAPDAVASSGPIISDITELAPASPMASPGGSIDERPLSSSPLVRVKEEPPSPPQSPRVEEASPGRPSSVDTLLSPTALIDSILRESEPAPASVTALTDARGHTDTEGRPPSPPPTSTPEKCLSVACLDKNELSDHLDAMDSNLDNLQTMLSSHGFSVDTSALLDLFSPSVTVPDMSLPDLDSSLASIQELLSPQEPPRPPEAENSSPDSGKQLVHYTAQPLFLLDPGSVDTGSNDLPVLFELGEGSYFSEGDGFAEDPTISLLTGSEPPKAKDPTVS

Turning to `O=c1[nH]c2ccccc2c(=O)o1`, the call in assay [1], in assay [2], in assay [3], in [4], in [5] and in assay [6] was inactive. Further, the compound was classed as inactive in [7], in [8], in [9], in assay [10], in assay [11] and in assay [12]. Moreover, the outcome in assay [13], in assay [14], in [15], in assay [16], in assay [17] and in assay [18] was inactive.

With `CCCCOCCOP(=O)(OCCOCCCC)OCCOCCCC`, the compound was classed as inactive in assay [1], in assay [2], in assay [3], in [4], in assay [5] and in assay [6]. Also, the compound was classed as inactive in assay [7], in assay [8], in assay [9], in assay [10], in assay [11] and in assay [13]. Further, the compound was classed as inactive in assay [14], in assay [15], in assay [16], in assay [17], in assay [19] and in assay [18]. Besides, the AC50 in assay [14] is 24.7 µM (active).

In the case of `Cc1ccc([N+](=O)[O-])cc1C`, the outcome in assay [1], in assay [2], in assay [3], in [4], in assay [5] and in assay [6] was inactive. For the same compound, the outcome in assay [7], in assay [8], in assay [9], in assay [10], in assay [11] and in assay [12] was inactive. For the same compound, the call in [14], in assay [20], in [15], in assay [16], in assay [17] and in [19] was inactive. Moreover, in assay [18], the call was inactive.

For the compound `O=C(O)C(F)(F)OC(F)(F)C(F)(F)OC(F)(F)C(=O)O`, the result in assay [1], in assay [2], in [3], in assay [4], in assay [5] and in assay [6] was inactive. Moreover, the result in assay [7], in assay [8], in assay [9], in assay [10], in assay [11] and in [12] was inactive. Also, the compound was classed as inactive in assay [13], in assay [14], in [15], in assay [16], in assay [17] and in assay [19]. The call in assay [18] was inactive.

`CCCCC(CC)COP(=O)(Oc1ccccc1)Oc1ccccc1` (stereo not given): the compound was called inactive in [1], in [2], in assay [3], in assay [5], in [7] and in assay [8]. Also, the compound was classed as inactive in [9], in assay [10], in assay [13], in assay [14], in assay [15] and in assay [17]. The AC50 in [4] was 57.6 µM (active); in [6], 6.77 µM (active); in assay [11], 100 µM (active); in assay [12] it was 25.6 µM (active); in assay [16] it was 100 µM (active); in [19], 72 µM (active). Moreover, the AC50 in [18] was 50.1 µM (active).

In the case of `OCC(F)(F)OC(F)(F)C(F)(F)OC(F)(F)C(F)(F)OC(F)(F)F`, the result in assay [2], in assay [3], in assay [4], in assay [5], in assay [6] and in assay [7] was inactive. In addition, the call in assay [8], in assay [9], in assay [10], in [11], in assay [12] and in [13] was inactive. Besides, the compound was classed as inactive in assay [14], in assay [20], in assay [15], in assay [16], in [17] and in [18]. For the same compound, the figures for the AC50 in [6], in [14] and in assay [18] were 5.62 µM (active), 90 µM (active) and 75.7 µM (active), respectively.

One may read the AC50 as the concentration at which the activity in the assay is half-maximal.

Values taken from PubChem BioAssay (EPA / NIEHS).
